Screens (PubChem BioAssay)
Sampled rows, rich in hits. Any-hit rate of the full collection: about 21%.
Cycloheximide cs: Cycloheximide Counterscreen for Small Molecule Inhibitors of Shiga Toxin; cell reporter, cycloheximide protein synthesis inhibition counterscreen; max response, %; 12% of 300,000 active; in the data active = max response mostly above about 13%, no sharp cut-off; inactive = mostly below about 14%; also: read at 38.3 µM for the half of the compounds with a filed dose
Pf growth 48h: Primary qHTS for delayed death inhibitors of the malarial parasite plastid, 48 hour incubation | 5.9% of 310,000 active | AID 504832, 2011 | Potency, µM (doses to about 28.7 µM), hits mostly inhibitors | P. falciparum luciferase growth in erythrocytes, 48 h
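Firefly luciferase activity from engineered P. falciparum reports growth; inhibitors lower the luminescent signal. Cultures contained 2% hematocrit erythrocytes at 0.1% final parasitemia.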
Shiga inhibitor: A qHTS for Small Molecule Inhibitors of Shiga Toxin; inhibition, % at 38.7 µM; 9.2% of 290,000 active; Vero cells, Shiga toxin protein synthesis inhibition reporter; in the data active = inhibition mostly above about 28%, no sharp cut-off; inactive = mostly below about 43%
Pf growth 96h: Primary qHTS for delayed death inhibitors of the malarial parasite plastid, 96 hour incubation | P. falciparum luciferase reporter growth, 96 h | 6.9% of 320,000 active | Potency, µM (doses to about 28.7 µM), usual class: inhibitors | AID 504834, 2011
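Cell-based qHTS: luciferase-tagged P. falciparum in erythrocytes (2% hematocrit, 0.05% parasitemia final) incubated with compounds for 96 hours, 37 C, 5% CO2; luciferase detection reagent then added and luminescence measured.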
Hits are given with their value; n = inactive; u = inconclusive; x = no result given; ! = not confirmed by another sample; [ ] = dose if it differs, or a comment. Unless noted, calls follow the shape of the dose curve; as a rule, active = well fitted inhibition curve with a large enough effect; inconclusive = small, poorly fitted or top-dose-only effect, or another doubt; inactive = no such curve, though single readings can be large or run the other way.

SMILES	Cycloheximide cs	Pf growth 48h	Shiga inhibitor	Pf growth 96h
CN(C)CCN(C(=O)c1ccc(S(=O)(=O)N(C)c2ccccc2)cc1)c1nc2cc3c(cc2s1)OCCO3	22.0	n	61.5	n
Cc1cc(SCC(=O)c2ccccc2)nc(C)n1	32	n	117	n
COc1ccc(OCc2cccc(C(=O)Nn3cc([N+](=O)[O-])cn3)c2)cc1	n	n	n	n
O=C(N/N=C/c1ccncc1)c1cc([N+](=O)[O-])cc([N+](=O)[O-])c1	n	n	n	n
CCOc1ccccc1NC(=O)Nc1ccc(Cl)cc1	75.6	u	41.3	u
Cc1ccc(CNC(=O)c2ccc(F)c(S(=O)(=O)N3CCOCC3)c2)cc1	x	u	x	n
COc1ccc(CCN(C(=O)C(F)(F)F)C(C(=O)NC2CCCC2)c2cccs2)cc1OC (stereo not given)	n	u	n	7.4µM
CCCOc1ccc(/C=N/NC(=O)c2ccc(Cn3cc([N+](=O)[O-])cn3)o2)cc1	n	n	n	n
O=C(COC(=O)c1cccs1)NCc1ccc2c(c1)OCO2	40	n	69	n
O=C(NNc1c2ccccc2nc2ccccc12)C(O)c1ccccc1 (stereo not given)	n	u	n	0.41µM
O=C(NC1CCCCC1)c1ccc2c(c1)OCO2	25.5	n	84.4	n
COc1cc2oc(=O)cc(-c3ccc(-c4ccc(NC(C)=O)cc4)cc3)c2c(OC)c1OC	53	x	81	x
CCN(C(=O)CN1CCCCC1C)c1c(N)n(Cc2ccccc2)c(=O)[nH]c1=O (stereo not given)	x	u	x	n
CN1CCCN(C(=O)c2cccc3ccccc23)CC1	n	n	n	n
COCC(=O)Nc1cc(C(=O)Nc2ccccc2C)ccc1Cl	n	n	n	n
Cc1cc(C(=O)N2CCC(Cc3ccccc3)CC2)no1	n	n	n	15µM
O=C(COC(=O)CCCN=C1NS(=O)(=O)c2ccccc21)NC(=O)NC1CCCC1	n	n	n	n
Cc1cc(NN)nc(Cc2ccccc2)n1	n	n[0.00184 µM]	n	u
CCOc1ccccc1NC(=O)/C(C#N)=C/c1c(C)nn(-c2ccc(F)cc2)c1Cl	47	n	85	n
Cc1ccc(OCC(=O)N/N=C/c2ccco2)cc1	n	x	n	n
COc1ccc(-c2nn(-c3ccccc3)cc2N)cc1	61	n	183	n
COc1ccccc1C(=O)NC(CCSC)C(=O)NCC(c1cccs1)N1CCOCC1 (stereo not given)	x	u	x	n
CCCCNC(=O)CCC(=O)N1CCN(C(c2ccccc2)c2ccccc2)CC1	n	n	n	u
Cc1cc(C)[n+]2n1C(=O)C(c1ccccc1)=C2[O-]	33!	n	n	n
CCc1ccc(NC(=O)COC(=O)C2(c3ccc(Cl)cc3)CCCC2)cc1	n	n	n	15µM
SMILES	Cycloheximide cs	Pf growth 48h	Shiga inhibitor	Pf growth 96h
CCOC(=O)Nc1ccc2c(c1)N(C(=O)OC)c1ccccc1CC2	n	n	n	n
COc1ccc(-n2nc(C(=O)NCC(=O)N3CCN(c4ccccc4F)CC3)c3ccccc3c2=O)cc1	n	n	n	n
COc1cccc(NC(=O)n2nc(N)cc2-c2ccc(Cl)cc2)c1	n	n	n	n
COc1ccc(CN2CCSCC2)c(OC)c1C	n	n	n	u
CCS(=O)(=O)N1CCN(C(=O)c2cccc3ccccc23)CC1	n	n	x	n
O=C(C1CCN(S(=O)(=O)c2ccc(F)cc2)CC1)N1CCOCC1	n	n	n	7.38µM
O=[N+]([O-])c1cc2c(cc1Br)CCN2	n	n	n	u
CCn1cnc2cc(NC(=O)c3cccs3)ccc21	28	n	67	n
Cn1ncc2cc(NC(=S)NC(=O)c3ccccc3)ccc21	43	n	86	n
CCCCn1c(N)c(N(CC(C)C)C(=O)c2ccc(S(=O)(=O)N(CC)c3ccccc3)cc2)c(=O)[nH]c1=O	x	11.7µM	x	u
O=C(c1ccncc1)N1N=C(c2ccc(Cl)cc2)CC1c1ccccc1O (stereo not given)	45	u	116	u
CCCS(=O)(=O)N1CCc2ccc(NC(=O)c3ccccc3Cl)cc2C1	n	n	x	n
CC(/C=C1\SC(=O)N(CCCC(=O)O)C1=O)=C\c1ccccc1	n	u	n	5.9µM
Cc1c(N(C(=O)Nc2ccccc2)C2=NCC(C)S2)c(=O)n(-c2ccccc2)n1C (stereo not given)	n	n	n	n
COc1cccc(NC(=S)N(C)C2CCN(C)CC2)c1	n	n	n	n
CC(=O)N1CCC(=NNc2nc3ccccc3[nH]2)CC1	31	u	35	u
CCCc1ccc(OCc2ccc(C(=O)OC)o2)c(OC)c1	76	n	146	n
Cc1ccc(C(c2nnnn2CS(=O)(=O)c2ccc(C)cc2)N2CCN(c3ncccn3)CC2)cc1 (stereo not given)	n	4.1µM	n	u
CSc1ccccc1OCc1cc(C(=O)N(C)C(C)c2nc(C)cs2)no1 (stereo not given)	18	n	n	n
COc1ccc(OC)c(-n2c(SCC(=O)Nc3cc(C)on3)nnc2-c2c[nH]c3ccccc23)c1	n	x	n	4.7µM
CCCCNC(=O)c1ccccc1NC(=O)CCC	n	n	n	n
O=C(CSc1nnc(-c2ccc3c(c2)OCO3)o1)Nc1ncc(C(F)(F)F)cc1Cl	n	n	n	n
CCOC(=O)C1(Cc2cccc(F)c2)CCN(C(=O)Cn2cnnn2)CC1	n	n	n	n
O=C(c1ccc(CS(=O)c2cccc(Cl)c2)o1)N1CCN(c2ccccn2)CC1 (stereo not given)	n	u	n	7.4µM
COc1ccc(-c2cc3ccc(OCC(=O)NCC4CCC(C(=O)O)CC4)cc3oc2=O)cc1 (stereo not given)	27	n	29	n
SMILES	Cycloheximide cs	Pf growth 48h	Shiga inhibitor	Pf growth 96h
CN1C(=O)C(O)N=C(c2ccccc2)c2ccccc21 (stereo not given)	n	n	n	n
COc1ccccc1C(=O)n1nc(-c2ccccc2)nc1NCc1ccco1	21	n	n	n
O=C(O)c1ccc2c(c1)C(=O)N([C@]1(C(=O)O)C[C@H]1c1ccccc1)C2=O	n	u	n	n
O=C(Nc1cccc(NC(=O)c2ccc3c(c2)OCO3)c1)c1ccccc1	24	n	n	n
CC(C)C[C@H](NC(=O)[C@H](CC(C)C)NC(=O)[C@H](Cc1ccccc1)NC(=O)[C@@H](N)CO)C(=O)N[C@@H](CCCN=C(N)N)C(=O)N[C@@H](CC(N)=O)C(=O)O	n	x	n	x
CC(=O)N1CCN(c2ccc(NC(=O)c3ccc([N+](=O)[O-])o3)cc2Cl)CC1	25	u	50	5.2µM
COCCNC(=O)c1cc(-c2ccccc2)n(Cc2cc(C)no2)n1	x	n	x	n
Cc1cc(N2CCN(Cc3ccccc3)CC2)n2nc(C)c(-c3ccccc3)c2n1	n	x	n	u
